Test results reported in PubChem BioAssay.
Activity calls are given as the source filed them.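 How the source made its calls, unless noted: active means NADPH fluorescence slope more negative than the mean of all samples by about 3 SD, 99.7% confidence; inactive means the rest.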

What was measured:
[1] = inhibitors of TNFa-induced NFkB p65 translocation, primary screen, imaging, HUVEC, MLSMR starter and 10KST1 sets (AID 438;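 active means inhibition above 20% together with a positive visual image hit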;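 further: compound added about 3h40 before a 20 min TNFalpha stimulation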;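 on inhibition: signal is the nuclear over cytoplasmic p65 intensity ratio per well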); conditions: HUVEC TNFa-induced p65 nuclear translocation; cell count: measured here: nuclei count (cytotoxicity indicator), at 2.08 µM unless noted; inhibition: at 2 µM, stronger effect = higher value unless noted
[2] = inhibitors of mutant huntingtin aggregation, primary screen, imaging, exon1htt(103Q)mCFP cells, high-content imaging (AID 483;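 active means visual image review flags a hit and inhibition of aggregation exceeds 20%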;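 further: compound exposure lasted 3 days before fixation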;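 on nuclei count: percent of the per-plate median nuclei count of sample wells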); conditions: exon1htt(103Q)mCFP cell line, aggregate imaging, at 2 µM; inhibition of aggregation: stronger effect = higher value; nuclei count: measured here: cell count, toxicity
[3] = inhibitors of E-selectin induction by TNFa, primary screen, imaging, HUVEC, immunofluorescence, MLSMR starter and 10KST1 sets (AID 487;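 active means visually confirmed hit in the image check and inhibition above 20%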;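 on inhibition: signal is fraction of cell area covered by stained E-selectin grains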;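 on nuclei count: 100% = median nuclei count of all wells on the same plate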); conditions: HUVEC TNFalpha-induced E-selectin immunofluorescence imaging, at 2 µM; inhibition: stronger effect = higher value; nuclei count: measured here: cell number, toxicity
[4] = molecular target: Voltage-gated potassium channel subunit beta-2 (Rattus norvegicus) (UniProt P62483); assay: KvBeta enzyme negative modulators, primary screen, biochemical, NADPH fluorescence (AID 622;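 active means fluorescence slope higher than the sample average by over 3 SD, cut at about -0.22 in these data, passing the limit was not always enough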;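 further: slope of raw intensity against log time taken from 70 to 1610 s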); conditions: recombinant KvBeta, 4-cyanobenzaldehyde reduction, at 10 µM, stronger effect = higher value
[5] = molecular target: Voltage-gated potassium channel subunit beta-2 (Rattus norvegicus) (UniProt P62483); assay: KvBeta positive modulators, primary screen, biochemical, NADPH fluorescence (AID 623); conditions: Recombinant KvBeta, NADPH fluorescence decrease slope, 10 min; at 10 µM; stronger effect = lower value;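 further: fluorescence intensity change per second fitted from 20 to 320 s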
[6] = molecular target: Alpha-2C adrenergic receptor (Homo sapiens) (UniProt P18825); assay: modulators of alpha2C/GIRK thallium flux, primary screen, cell-based, HEK293 alpha2C/GIRK1/2 (AID 624;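 active means fluorescence slope after compound addition differing from the mean of all screened samples at 99.7% confidence, in either direction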;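 further: slope of fluorescence ratio to pre-addition baseline per second over 15 to 24 s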); conditions: thallium flux BTC fluorescence, at 10 µM, actives lie on both sides
[7] = inhibitors of Sendai virus-induced IRF3 signaling, primary screen, TLR/RLR signaling modifier project, cell-based, Sendai virus stimulus, luciferase, 10K MLSCN set (AID 602276;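 active means inhibition at or above 50% at 10 µM; inactive means inhibition below 50%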;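 further: firefly luciferase from ISG56 promoter only with Renilla not read in this screen; 0% = Sendai virus plus DMSO and 100% = medium plus DMSO without virus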); conditions: HEK293 RL24 IRF3 luciferase reporter, at 10 µM, stronger effect = higher value
[8] = inhibitors of poly I:C-induced TLR3 signaling, primary screen, cell-based, poly I:C stimulus, luciferase, 10K MLSCN set (AID 602277;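 active means inhibition of the reporter signal at or above 50%; inactive means inhibition below 50%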); conditions: HEK293-TLR3 RL24 IRF3 luciferase reporter, at 10 µM, stronger effect = higher value

Chain of Voltage-gated potassium channel subunit beta-2 (Rattus norvegicus) (P62483 whole entry, looked up): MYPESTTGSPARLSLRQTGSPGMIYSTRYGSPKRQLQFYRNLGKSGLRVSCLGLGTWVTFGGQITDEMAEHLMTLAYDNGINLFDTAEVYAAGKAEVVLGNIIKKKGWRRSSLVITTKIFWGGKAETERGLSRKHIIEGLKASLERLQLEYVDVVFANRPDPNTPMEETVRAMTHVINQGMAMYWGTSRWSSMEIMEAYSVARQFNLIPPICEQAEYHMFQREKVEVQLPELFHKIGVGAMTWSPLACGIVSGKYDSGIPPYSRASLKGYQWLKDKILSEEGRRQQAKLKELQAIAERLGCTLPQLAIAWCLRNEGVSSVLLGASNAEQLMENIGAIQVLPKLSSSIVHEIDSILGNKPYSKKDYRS
Chain of Alpha-2C adrenergic receptor (Homo sapiens) (P18825 whole entry, looked up): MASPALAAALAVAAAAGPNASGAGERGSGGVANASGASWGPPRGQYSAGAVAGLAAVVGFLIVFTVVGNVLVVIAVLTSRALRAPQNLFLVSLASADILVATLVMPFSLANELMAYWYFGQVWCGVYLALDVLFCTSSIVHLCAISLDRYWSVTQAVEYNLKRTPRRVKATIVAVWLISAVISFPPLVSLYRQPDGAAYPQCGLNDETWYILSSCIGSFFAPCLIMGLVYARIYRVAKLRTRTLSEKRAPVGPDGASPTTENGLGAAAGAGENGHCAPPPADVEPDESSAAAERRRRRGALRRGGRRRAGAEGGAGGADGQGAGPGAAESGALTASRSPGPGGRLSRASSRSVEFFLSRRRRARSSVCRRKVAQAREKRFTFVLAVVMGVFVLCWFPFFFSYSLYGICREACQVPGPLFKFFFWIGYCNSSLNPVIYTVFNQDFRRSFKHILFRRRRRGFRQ

| SMILES | cell count [1] | inhibition [1] | inhibition of aggregation [2] | nuclei count [2] [%] | inhibition [3] | nuclei count [3] [%] | fluorescence slope [4] | NADPH fluorescence slope [5] | slope [6] | inhibition [7] | inhibition [8] |
| --- | --- | --- | --- | --- | --- | --- | --- | --- | --- | --- | --- |
| O=C(CN1C2CCC1CC(O)(c1cccnc1)C2)Nc1ccc2c(c1)OCO2 (stereo not drawn) | 414 | 7.5% (inactive) | -3.4% (inactive) | 104 | -176% (inactive) | 115 | -0.591 (inactive) | 5.6e-07 (inactive) | 0.00303 (inactive) | 15% (inactive) | 22.4% (inactive) |
| O=C(c1sc2ccccc2c1Cl)N1CCC2(CC1)OCCO2 | 388 | 2.5% (inactive) | -5.9% (inactive) | 107 | -59.7% (inactive) | 105 | -0.405 (inactive) | 3e-05 (inactive) | 0.00266 (inactive) | -10.2% (inactive) | -29.6% (inactive) |
| COc1ccccc1N(CC(=O)NC1CCCCC1)C(=O)c1cnn(C(C)C)c1 | 526 | 2.5% (inactive) | 3.2% (inactive) | 102 | -128% (inactive) | 157 | -0.598 (inactive) | 9.1e-06 (inactive) | 0.00634 (inactive) | -9.99% (inactive) | -3.91% (inactive) |
| CCCC(C)C1C(C#N)=C(N)Oc2c1c(=O)oc1ccccc21 (stereo not drawn) | 547 | -13.2% (inactive) | 9.9% (inactive) | 86.4 | -29.8% (inactive) | 108 | -0.422 (inactive) | 2.9e-06 (inactive) | 0.00396 (inactive) | 7.33% (inactive) | 22.2% (inactive) |
| O=P(OCC(F)(F)C(F)F)(N1CCCCC1)N1CCCCC1 | 336 | -10.1% (inactive) | -9.4% (inactive) | 121 | -152% (inactive) | 134 | -0.5 (inactive) | 2.3e-05 (inactive) | 0.00426 (inactive) | 7.79% (inactive) | 9.95% (inactive) |
| CC(C)C(=O)c1cn(Cc2ccccc2C#N)c2ccccc12 | 504 | 3.5% (inactive) | 11.4% (inactive) | 72.7 | -24.8% (inactive) | 99.8 | -0.376 (inactive) | 3.6e-05 (inactive) | 0.00712 (inactive) | 17.4% (inactive) | 20.1% (inactive) |
| CN(C)c1cc(N)c2c(n1)CCC2 (tested in a mixture with another compound) | 443 | -0.3% (inactive) | -9% (inactive) | 98.2 | -17.4% (inactive) | 124 | -0.376 (inactive) | -5.8e-05 (inactive) | 0.00598 (inactive) | 11.4% (inactive) | 17.8% (inactive) |
| CC(=O)C1C(=O)NC23CCCCC2C1c1ccccc1O3 (stereo not drawn) | 622 | 3.3% (inactive) | 2.2% (inactive) | 109 | 25.3% (inactive) | 99.5 | -0.357 (inactive) | 4e-05 (inactive) | 0.0063 (inactive) | 4.02% (inactive) | 14.8% (inactive) |
| COc1ccc(S(=O)(=O)NC(CC(=O)N2CCC3(CC2)OCCO3)c2ccco2)cc1 (stereo not drawn) | 633 | 6.7% (inactive) | 16.2% (inactive) | 86.8 | -121% (inactive) | 144 | -0.451 (inactive) | -0.000345 (inactive) | 0.00534 (inactive) | 17.9% (inactive) | 22.1% (inactive) |
| CCOCC(=O)NC1CCSC1=O (stereo not drawn) | 342 | -5% (inactive) | 17.7% (inactive) | 75.2 | 10.8% (inactive) | 95.3 | -0.48 (inactive) | -4.8e-05 (inactive) | 0.00601 (inactive) | 18.6% (inactive) | 23.1% (inactive) |
| CC(=NCc1ccc2c(c1)OCO2)c1c(O)n(C)c(=O)n(C)c1=O | 629 | -10.8% (inactive) | 0.7% (inactive) | 94.1 | 5.3% (inactive) | 97.5 | -0.409 (inactive) | 1.3e-05 (inactive) | 0.00333 (inactive) | 20.7% (inactive) | 25.9% (inactive) |
| CCOc1c(P(=S)(N(C)C)N(C)C)c(C)nn1-c1ccccc1 | 305 | -5.2% (inactive) | 4.6% (inactive) | 108 | -3.3% (inactive) | 112 | -0.345 (inactive) | 8e-06 (inactive) | 0.0033 (inactive) | 13.8% (inactive) | 16.7% (inactive) |
| CC(=NCCCN1CCOCC1)c1c(O)n(-c2ccccc2C)c(=O)[nH]c1=O | 377 | 3.3% (inactive) | -27.1% (inactive) | 107 | -21.8% (inactive) | 112 | -0.506 (inactive) | -3.5e-05 (inactive) | 0.00474 (inactive) | 7.9% (inactive) | 15% (inactive) |
| CCOc1cc2[nH]c(=S)n(CCCC(=O)N3CCC4(CC3)OCCO4)c(=O)c2cc1OCC | 429 | 9.4% (inactive) | -0.4% (inactive) | 95.6 | -41.4% (inactive) | 107 | -0.464 (inactive) | 7.5e-06 (inactive) | 0.00495 (inactive) | -5.57% (inactive) | 17.4% (inactive) |
| Cc1ccc(C)c(NC2=NCCCS2)c1 | 304 | 9.3% (inactive) | 15.3% (inactive) | 92.5 | -82.5% (inactive) | 91 | -0.566 (inactive) | 9.6e-06 (inactive) | 0.00513 (inactive) | 17.2% (inactive) | 22% (inactive) |
| COc1ccccc1N1CCN(Cc2c(F)cccc2F)CC1 | 410 | -1.1% (inactive) | 13.8% (inactive) | 98.7 | -26.3% (inactive) | 118 | -0.431 (inactive) | -1.4e-05 (inactive) | 0.00585 (inactive) | 15.2% (inactive) | 27.3% (inactive) |
| Cc1nn(-c2ccccc2)c2c1CC1(C(=O)N(C)C(=O)N(C)C1=O)C1CCCCN21 (stereo not drawn) | 438 | -14.2% (inactive) | 26.9% (inactive) | 65.3 | -8.8% (inactive) | 101 | -0.509 (inactive) | -2.5e-05 (inactive) | 0.00545 (inactive) | -9.7% (inactive) | 28.2% (inactive) |
| CN(C)CCN=Cc1c(O)n(-c2cccc3ccccc23)c(=O)[nH]c1=O | 569 | 0% (inactive) | -6.8% (inactive) | 107 | 25.9% (inactive) | 110 | -0.419 (inactive) | -4.5e-05 (inactive) | 0.00451 (inactive) | 14% (inactive) | 11.3% (inactive) |
| CCc1ccc(OCCCN=C(C)c2c(O)n(C)c(=O)n(C)c2=O)cc1 | 627 | 0.2% (inactive) | -0.8% (inactive) | 84.3 | 23.8% (inactive) | 95.1 | -0.385 (inactive) | 2.2e-06 (inactive) | 0.00351 (inactive) | 11.6% (inactive) | 14.8% (inactive) |
| Cc1nn(Cc2ccccc2Cl)c(Cl)c1C(=O)OCC(=O)NCc1ccco1 | 459 | -14% (inactive) | 3.2% (inactive) | 105 | -20.7% (inactive) | 112 | -0.605 (inactive) | -1.7e-05 (inactive) | 0.00264 (inactive) | 5.25% (inactive) | -0.539% (inactive) |
| Cc1oc2ccc(OC(=O)N(C)C)cc2c1C(=O)OC(C)C | 450 | 0.8% (inactive) | 1.1% (inactive) | 99.7 | -78.3% (inactive) | 155 | -0.606 (inactive) | -3.3e-05 (inactive) | 0.00801 (inactive) | 9.46% (inactive) | -11.8% (inactive) |
| Cn1c(=O)cc(OCC(=O)N2CCN(C3CCCCC3)CC2)c2ccccc21 | 535 | -5.5% (inactive) | 14.2% (inactive) | 81.7 | -119% (inactive) | 113 | -0.533 (inactive) | -5e-05 (inactive) | 0.00729 (inactive) | 2.25% (inactive) | 55.3% (active) |
| COC(=NC1CCCC1)C(O)c1c[nH]c2ccccc12 (stereo not drawn) | 602 | 9.7% (inactive) | 14% (inactive) | 88.5 | -22.4% (inactive) | 79.7 | -0.536 (inactive) | -2.7e-05 (inactive) | 0.00519 (inactive) | 5.75% (inactive) | 32.2% (inactive) |
| CCOP(=S)(OCC)c1ccc(N(C)C)cc1 | 670 | -1% (inactive) | 18.4% (inactive) | 68.7 | -113% (inactive) | 117 | -0.572 (inactive) | 3.8e-05 (inactive) | 0.00443 (inactive) | -17.4% (inactive) | -4.41% (inactive) |
| COc1ccc(CN2CCN(c3ccccc3F)CC2)c(OC)c1 | 420 | 7.1% (inactive) | -8.1% (inactive) | 109 | -39% (inactive) | 125 | -0.38 (inactive) | 4.4e-05 (inactive) | 0.00736 (inactive) | 4.18% (inactive) | 24.2% (inactive) |
| CCCCNC(=O)c1c(N)n(CCCOC)c2nc3ccccc3nc12 | 447 | 14.6% (inactive) | 16.7% (inactive) | 95 | 0.8% (inactive) | 111 | -0.245 (inactive) | -2.4e-06 (inactive) | 0.00654 (inactive) | -5.16% (inactive) | -28.3% (inactive) |
| CN1CCN(c2nc3ccccc3c(=O)n2-c2ccccc2)CC1 | 568 | -2.3% (inactive) | -4.9% (inactive) | 70.3 | -3.5% (inactive) | 102 | -0.57 (inactive) | -2.8e-05 (inactive) | 0.00748 (inactive) | 845% [above what the read-out allows, likely interference] (active) | 50.1% (active) |
| O=c1[nH]c(=O)n(CCc2ccc(F)cc2)c(O)c1C=NCCCn1ccnc1 | 544 | 2.2% (inactive) | -7.2% (inactive) | 110 | 2.2% (inactive) | 102 | -0.589 (inactive) | -3.2e-05 (inactive) | 0.00323 (inactive) | 13.3% (inactive) | 24% (inactive) |
